Here are results for 92 compounds from PubChem BioAssay AID588689 (Southern Research Specialized Biocontainment Screening …, 2011).

Screen size: about 340,000 compounds; about 1,000 (0.29%) were called active. No stated cut-off is given here; in the data, inconclusive means inhibition above about 29% without an active follow-up result; inactive means below that. These entries were drawn from the full list. Potency and affinity values are given separately.

This test deals with Genome polyprotein (Dengue virus type 2 (strain 16681-PDK53)) (UniProt P29991). Nature of the test: Dengue-2 NS5 methyltransferase inhibitors, primary screen, biochemical, confirmation dose response (AID 588689). The settings on record: Dengue-2 NS5 methyltransferase capping enzyme assay, at 25 µM, stronger effect = higher value.
Genome polyprotein (Dengue virus type 2 (strain 16681-PDK53)), sequence (P29991 whole entry, looked up): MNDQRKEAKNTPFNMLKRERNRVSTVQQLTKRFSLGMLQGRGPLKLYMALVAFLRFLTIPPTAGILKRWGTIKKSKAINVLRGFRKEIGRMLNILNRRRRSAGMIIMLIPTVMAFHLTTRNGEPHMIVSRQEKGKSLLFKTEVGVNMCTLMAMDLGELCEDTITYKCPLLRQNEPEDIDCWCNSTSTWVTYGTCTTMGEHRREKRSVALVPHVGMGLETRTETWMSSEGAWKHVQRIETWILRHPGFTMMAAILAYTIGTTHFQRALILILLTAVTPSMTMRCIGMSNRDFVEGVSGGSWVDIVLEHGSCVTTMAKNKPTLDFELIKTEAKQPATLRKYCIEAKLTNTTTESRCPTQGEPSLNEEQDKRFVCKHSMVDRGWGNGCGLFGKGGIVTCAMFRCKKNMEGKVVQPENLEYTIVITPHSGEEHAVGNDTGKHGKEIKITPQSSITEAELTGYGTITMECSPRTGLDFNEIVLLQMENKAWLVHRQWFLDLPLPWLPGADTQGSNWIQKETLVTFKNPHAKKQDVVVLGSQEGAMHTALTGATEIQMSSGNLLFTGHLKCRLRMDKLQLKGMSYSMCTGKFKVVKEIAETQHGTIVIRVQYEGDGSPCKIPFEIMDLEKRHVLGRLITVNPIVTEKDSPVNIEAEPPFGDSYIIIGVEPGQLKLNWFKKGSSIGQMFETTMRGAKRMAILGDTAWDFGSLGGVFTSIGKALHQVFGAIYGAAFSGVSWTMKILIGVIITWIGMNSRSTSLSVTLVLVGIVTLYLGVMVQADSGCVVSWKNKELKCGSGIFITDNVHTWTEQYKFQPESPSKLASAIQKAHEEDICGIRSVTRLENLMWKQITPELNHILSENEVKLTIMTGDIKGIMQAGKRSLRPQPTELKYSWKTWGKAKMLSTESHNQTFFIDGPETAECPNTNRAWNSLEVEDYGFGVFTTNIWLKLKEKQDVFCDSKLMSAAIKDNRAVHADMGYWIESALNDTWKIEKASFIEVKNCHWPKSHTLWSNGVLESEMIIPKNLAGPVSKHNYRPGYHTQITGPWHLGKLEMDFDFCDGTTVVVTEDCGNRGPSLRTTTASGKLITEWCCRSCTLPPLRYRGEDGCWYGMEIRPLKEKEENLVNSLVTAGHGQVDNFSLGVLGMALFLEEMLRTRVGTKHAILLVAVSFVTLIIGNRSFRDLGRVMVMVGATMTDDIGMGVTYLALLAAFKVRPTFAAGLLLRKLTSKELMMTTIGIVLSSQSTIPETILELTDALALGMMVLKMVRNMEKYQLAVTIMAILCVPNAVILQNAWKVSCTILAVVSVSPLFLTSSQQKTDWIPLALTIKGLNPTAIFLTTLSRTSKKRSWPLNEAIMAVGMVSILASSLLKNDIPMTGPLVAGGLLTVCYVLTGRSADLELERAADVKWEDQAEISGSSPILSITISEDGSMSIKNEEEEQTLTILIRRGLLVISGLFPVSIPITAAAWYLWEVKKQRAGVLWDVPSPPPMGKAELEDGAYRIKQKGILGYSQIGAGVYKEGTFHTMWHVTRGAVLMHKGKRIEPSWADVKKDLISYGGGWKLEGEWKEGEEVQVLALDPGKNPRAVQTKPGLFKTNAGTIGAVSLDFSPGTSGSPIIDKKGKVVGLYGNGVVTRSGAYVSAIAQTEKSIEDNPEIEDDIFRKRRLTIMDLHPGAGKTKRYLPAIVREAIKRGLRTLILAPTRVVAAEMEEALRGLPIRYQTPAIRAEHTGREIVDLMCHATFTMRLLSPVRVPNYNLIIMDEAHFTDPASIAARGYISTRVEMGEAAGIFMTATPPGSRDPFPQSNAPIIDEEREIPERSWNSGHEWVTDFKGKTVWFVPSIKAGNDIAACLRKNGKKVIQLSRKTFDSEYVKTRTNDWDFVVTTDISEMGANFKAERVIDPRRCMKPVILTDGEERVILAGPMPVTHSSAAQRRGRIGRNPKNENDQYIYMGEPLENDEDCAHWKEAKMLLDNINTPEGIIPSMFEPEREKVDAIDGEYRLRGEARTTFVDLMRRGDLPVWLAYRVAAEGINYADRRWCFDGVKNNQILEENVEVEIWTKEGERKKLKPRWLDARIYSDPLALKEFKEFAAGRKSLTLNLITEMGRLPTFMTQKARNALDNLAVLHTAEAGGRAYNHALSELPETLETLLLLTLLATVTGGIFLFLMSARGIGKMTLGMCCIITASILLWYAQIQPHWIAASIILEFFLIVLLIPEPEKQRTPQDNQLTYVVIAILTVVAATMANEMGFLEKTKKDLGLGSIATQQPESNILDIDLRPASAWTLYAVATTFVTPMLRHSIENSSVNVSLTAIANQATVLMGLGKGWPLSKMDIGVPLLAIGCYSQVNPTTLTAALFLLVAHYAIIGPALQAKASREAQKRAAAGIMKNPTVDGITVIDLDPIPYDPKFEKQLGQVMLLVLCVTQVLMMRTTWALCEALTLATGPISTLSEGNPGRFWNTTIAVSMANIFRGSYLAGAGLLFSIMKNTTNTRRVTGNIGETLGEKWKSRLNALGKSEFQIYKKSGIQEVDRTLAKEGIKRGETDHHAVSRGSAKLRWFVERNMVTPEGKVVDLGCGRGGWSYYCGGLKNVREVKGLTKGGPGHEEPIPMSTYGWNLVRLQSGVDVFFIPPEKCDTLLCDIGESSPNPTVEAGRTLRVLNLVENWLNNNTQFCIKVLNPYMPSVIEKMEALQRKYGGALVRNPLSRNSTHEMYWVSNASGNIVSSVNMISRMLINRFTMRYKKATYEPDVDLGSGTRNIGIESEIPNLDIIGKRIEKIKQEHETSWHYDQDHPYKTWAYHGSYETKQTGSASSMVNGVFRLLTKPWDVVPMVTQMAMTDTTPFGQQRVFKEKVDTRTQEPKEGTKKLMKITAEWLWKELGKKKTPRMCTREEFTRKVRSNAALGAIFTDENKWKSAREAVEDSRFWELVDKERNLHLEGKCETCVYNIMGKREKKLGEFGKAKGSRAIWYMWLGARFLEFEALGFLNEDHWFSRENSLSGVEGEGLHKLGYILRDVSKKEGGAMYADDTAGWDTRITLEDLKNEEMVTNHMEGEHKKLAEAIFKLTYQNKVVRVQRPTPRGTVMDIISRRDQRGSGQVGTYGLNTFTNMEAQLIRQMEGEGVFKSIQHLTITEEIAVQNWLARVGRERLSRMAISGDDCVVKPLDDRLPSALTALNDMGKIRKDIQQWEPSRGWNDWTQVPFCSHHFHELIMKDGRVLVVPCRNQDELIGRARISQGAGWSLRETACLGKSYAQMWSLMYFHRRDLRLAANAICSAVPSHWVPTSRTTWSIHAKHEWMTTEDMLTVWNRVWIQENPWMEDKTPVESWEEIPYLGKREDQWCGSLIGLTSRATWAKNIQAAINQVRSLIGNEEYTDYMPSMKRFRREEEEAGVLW
[1] abbreviates: measured here: pilot screen replicate inhibition.

As a reminder, the inhibition is the change of the read-out against control, counted positive when it falls. With `COc1ccc(/C=C/C(=O)c2cc(Br)ccc2O)cc1OC`, the inhibition is 0.78% (inactive).
The same measure, in the same setting: then `Cc1cccc(-n2nnnc2SCC(=O)Nc2cccc(S(N)(=O)=O)c2)c1`, with 0% (inactive); and `Cc1ccc(NC(=S)NCC2CCCO2)cc1` (stereo not given), with -18% (inactive).
With `C[C@H](CO)N1C[C@H](C)[C@@H](CN(C)Cc2ccc(C(=O)O)cc2)Oc2c(NS(=O)(=O)c3cccs3)cccc2C1=O`, the inhibition is 2.31% (inactive). Also, the inhibition under setting [1] was -3.33%.
Regarding `CC1(C)CC(=O)C(C#N)=C(NCCCO)C1`, the inhibition was -3.49% (inactive).
Still for that read-out and setting: the value for `CC(C)=NNC1=NC(C)(C)Cc2ccccc21` was 3.83% (inactive); that for `O=Cc1c(Cl)cccc1Cl` was 0% (inactive).
As for `O=C1NC(=S)NC1=Cc1ccc(Cl)cc1Cl`, the inhibition is -0.78% (inactive).
The same measure, in the same setting: then `O=C1NC(=S)NC(=O)C1=Cc1ccccc1C(=O)O`, with 1.94% (inactive); and `O=C1NC(=O)/C(=C/c2ccccc2Cl)N1`, with -5.96% (inactive).
On the same count and under the same terms, the value for `C=CCOC(=O)C(=O)/C=C/c1csc2ccccc12` was 23.7% (inactive).
The same measure, in the same setting: the value for `O=C1Nc2ccccc2/C1=C/c1ccccc1Cl` was -2.65% (inactive); that for `C/C=C/C=C\C(=O)Nc1cccc(C2=NOC3(C2)C[C@H](C(N)=O)N(C(=O)/C=C/C)C3)c1` (stereo not given in full) was -9.17% (inactive); that for `CCOC(=O)c1c(S(=O)(=O)N(C)C2CCCCC2)c(C)n(C)c1C` was -7.99% (inactive).
With `CC(C)(CNC(=O)c1cc(Cl)c(O)c(Cl)c1)N1CCCCC1`, the inhibition was 3.57% (inactive).
On the same count and under the same terms, the value for `CCC1=NN2C(=N)/C(=C/c3ccc(OS(=O)(=O)c4ccccc4)c(OC)c3)C(=O)N=C2S1` was 4.04% (inactive); that for `N=C1/C(=C\c2ccc(OC(=O)c3ccccc3)cc2)C(=O)N=C2SC(N3CCOCC3)=NN12` was 3.46% (inactive).
Same read-out and setting: the value for `N=C1/C(=C\c2ccc(OC(=O)c3ccccc3Cl)cc2)C(=O)N=C2SC(N3CCOCC3)=NN12` was 34.8% (inactive); that for `N=C1/C(=C\c2ccc(OC(=O)c3ccc(F)cc3)cc2)C(=O)N=C2SC(N3CCCC3)=NN12` was -2.77% (inactive); that for `CCC1=NN2C(=N)/C(=C\c3ccc(OCCOc4ccc(NC(C)=O)cc4)c(OC)c3)C(=O)N=C2S1` was 4.57% (inactive).
On the same count and under the same terms, the value for `Cc1ccc(C(=O)Oc2ccc(/C=C3\C(=N)N4N=C(N5CCOCC5)SC4=NC3=O)cc2)cc1` was 9.04% (inactive); that for `COCCN(CCOC)S(=O)(=O)c1ccc(C(=O)NCCCN2CCOCC2)cc1` was -2.15% (inactive).
Turning to `O=C(c1ccco1)N1CCN(C(=S)Nc2ccccc2Cl)CC1`, the inhibition was 1.93% (inactive).
Consider `Cc1cc2n(n1)C(c1ccsc1)Nc1ccccc1-2` (stereo not given), for which the inhibition was -9.35% (inactive).
For the compound `C/C(=C\COc1cc(=O)[nH]c2ccccc12)CCC(O)C(C)(C)O` (stereo not given), the inhibition was -11.2% (inactive).
The same measure, in the same setting: then `Cc1nc2ccccc2n1CC(=O)NC(C)C1CC2CCC1C2` (stereo not given), with -6.66% (inactive); and `C=CCn1c(SCc2ccc(F)cc2)nc2c1c(=O)[nH]c(=O)n2C`, with -3.48% (inactive).
Same read-out and setting: the value for `Cc1nn(CC(=O)Nc2cccnc2)c(C)c1[N+](=O)[O-]` was -9.49% (inactive); that for `C/C(=N/NC(=O)Cc1ccccc1)c1ccc(C)s1` was 5.19% (inactive).
Consider `O=C1ON=C(c2ccccc2)/C1=C/c1ccc(O)cc1`, for which the inhibition was 42% (inactive). Further, the inhibition under setting [1] was determined as 20.8%.
Regarding `Cc1ccc(C2=NOC(=O)/C2=C\c2ccccc2)cc1`, the inhibition is 27.9% (inactive).
Same read-out and setting: then `O=C1ON=C(c2ccccc2)/C1=C/c1ccc(O)c(O)c1`, with 28.7% (inactive).
In the case of `O=C1ON=C(c2ccccc2)/C1=C/c1ccccc1`, the inhibition is 27% (inactive). Also, the inhibition under setting [1] was found to be 8.25%.
Take `O=c1[nH]c2cc(Cl)cc(Cl)c2[nH]c1=O`: the inhibition is -3.92% (inactive).
On to `CSc1nc(N(C)C)nc(N(C#N)CCOC(C)=O)n1`, for which the inhibition is 0.74% (inactive).
Take `COc1ccc(NS(=O)(=O)c2cc(NC(=O)[C@@H](NC(=O)c3ccccc3)C(C)C)ccc2C)cc1`: the inhibition is -3.89% (inactive).
Still for that read-out and setting: the value for `COc1ccc(CN=Cc2c(C(=O)O)[nH]c3ccccc23)cc1` was -3.12% (inactive).
Same read-out and setting: then `C=CCOc1ccc(C(c2c(C)n(C)n(-c3ccccc3)c2=O)c2c(C)n(C)n(-c3ccccc3)c2=O)cc1`, with -3.27% (inactive).
Take `O=C(O)c1[nH]c2ccccc2c1-c1ccccc1`: the inhibition was -4.76% (inactive).
With `COc1cc(CC(=O)O)ccc1OCc1ccccc1`, the inhibition was -5.48% (inactive).
On the same count and under the same terms, then `O=C(O)CCc1c(C(=O)O)[nH]c2ccccc12`, with -0.56% (inactive).
Still for that read-out and setting: the value for `COc1cc(C(NC(C)=O)NC(C)=O)ccc1OCc1ccccc1` was -12.5% (inactive).
As for `Cc1[nH]c2ccccc2c1SCC(=O)O`, the inhibition was -8.76% (inactive).
As for `CC(=O)Nc1c(C(=O)O)[nH]c2ccccc12`, the inhibition was -4.8% (inactive).
Same read-out and setting: the value for `COc1ccc2sc(N(CCCN(C)C)C(=O)c3ccc(C(=O)c4ccccc4)cc3)nc2c1` was 0% (inactive).
In the case of `CN(Cc1ccccc1F)C(=O)C1CCCN(C(=O)c2ccc(Cl)cc2)C1` (stereo not given), the inhibition was 3.62% (inactive).
Still for that read-out and setting: the value for `COc1ccc(NS(=O)(=O)c2ccc3c(c2)N(C(C)=O)CCS3)cc1` was -7.87% (inactive); that for `CCOc1nc(C)ccc1-c1noc(C)n1` was 0% (inactive); that for `COCc1c(Br)c(C)nc(OCC(=O)O)c1C#N` was 0.8% (inactive).
Still for that read-out and setting: the value for `CCCCN(C(=O)CCC(=O)Nc1cc(C)on1)C(C(=O)NC1CCCC1)c1ccc(F)cc1` (stereo not given) was -14.2% (inactive); that for `N#Cc1cc2c(nc1SCc1cccc(Cl)c1)CCCCC2` was 4.4% (inactive); that for `Cc1ccc(C(=O)OCC(=O)N2CCC(C)CC2)cc1S(=O)(=O)N1CCCCC1` was -4.55% (inactive).
For the compound `CCCCSC1=N/C(=C/c2ccsc2)C(=O)N1c1ccccc1`, the inhibition was -1.97% (inactive).
Same read-out and setting: then `Fc1cccc(COc2ccccc2C(=S)N2CCCC2)c1`, with -5.22% (inactive); and `CCS(=O)(=O)Nc1c(C(=O)O)[nH]c2ccccc12`, with -0.33% (inactive); and `Cc1[nH]c2ccccc2c1C(C[N+](=O)[O-])c1cccc(O)c1` (stereo not given), with -3.77% (inactive).
Still for that read-out and setting: then `C#CCOCCOCCOCCNc1nc(N2CCN(C(=O)[C@H](CO)n3cc([C@@H](N)C(C)C)nn3)CC2)nc(N2CCN(C(=O)[C@H](CCCCN)n3cc([C@@H](N)[C@H](C)CC)nn3)CC2)n1`, with 0% (inactive); and `Cc1ccc(/C=N/NC(=O)c2ccncc2)cc1`, with -7.15% (inactive).
`Cc1ccsc1/C=N/NC(=O)c1ccncc1`: the inhibition is -0.74% (inactive).
The same measure, in the same setting: then `Cn1c(=O)c(/C(N)=N/OC(=O)c2ccccc2)cn(-c2ccccc2)c1=O`, with 0% (inactive); and `CCc1nc2nc(C)c(NS(=O)(=O)c3ccc(C4CCCCC4)cc3)c(=O)n2[nH]1`, with 7.51% (inactive); and `Cc1nc2nc(C)c(NS(=O)(=O)c3ccc(C4CCCCC4)cc3)c(=O)n2[nH]1`, with -5.01% (inactive).
In the case of `Cc1cc(Br)ccc1NC(=O)c1ccc(-n2cncn2)c([N+](=O)[O-])c1`, the inhibition was 5.79% (inactive).
Still for that read-out and setting: the value for `O=C(CCCCCNc1nc(=S)[nH]c2ccccc12)NCCC1=CCCCC1` was -4.45% (inactive); that for `CCCCn1c(N)c(N(CC(C)C)C(=O)C2CCCO2)c(=O)[nH]c1=O` (stereo not given) was -0.74% (inactive).
On the same count and under the same terms, the value for `COc1cc2c(cc1OC)C1c3ccc(OC)c(OC)c3OCC1(O)C2` (stereo not given) was 3.23% (inactive); that for `CCOc1ccc(NC(=O)CN(C)C(=O)c2ccncc2)cc1OCC` was 4.54% (inactive); that for `O=C(CCOc1ccccc1)N1CCCC(Nc2ccccc2)C1` (stereo not given) was -3.45% (inactive).
On the same count and under the same terms, then `COc1cccc(CNC(=O)[C@H](C)NC(=O)C2CCN(S(=O)(=O)c3ccccc3)CC2)c1`, with -6.35% (inactive); and `CC12CCC(=O)N1C(C(=O)Nc1nccs1)CS2` (stereo not given), with -5.93% (inactive).
For the compound `O=C(O)CSc1nc(-c2ccccc2)nc2c1oc1ccccc12`, the inhibition is 5.73% (inactive).
As for `Cc1nc(SCC(=O)O)c2oc3ccccc3c2n1`, the inhibition is -1.65% (inactive).
The same measure, in the same setting: then `CC(C)(C)c1ccc(C(=O)Nc2c3c(nn2C(C)(C)C)CS(=O)(=O)C3)cc1`, with -9.75% (inactive); and `CCCOC(=O)CSC1=C(C#N)C(c2ccccc2OC)C(C#N)C(=O)N1` (stereo not given), with -15.9% (inactive); and `CNC(=O)CC1C(=O)N(C)C(=S)N1NC(=O)c1ccccc1` (stereo not given), with 2.33% (inactive).
For the compound `COc1cc(C)ccc1OCCOc1ccccc1Cl`, the inhibition was -4.77% (inactive).
Take `COc1cc(CO)cc(Br)c1OCC(=O)O`: the inhibition is -12.1% (inactive).
As to `CCc1ccc(N=C2NC(=O)/C(=C/c3ccc(OCC(=O)O)c(OC)c3)S2)cc1`, the inhibition was -3.47% (inactive).
The same measure, in the same setting: the value for `Cc1ccc(S(=O)(=O)NCCC(=O)Nc2nccs2)cc1` was -0.76% (inactive).
The same measure, in the same setting: then `Cc1cccc(N(CC(=O)Nc2ccccc2-c2ccccc2)S(=O)(=O)c2ccccc2)c1C`, with 1.45% (inactive).
As for `CC(C)(C)c1csc(CS(=O)(=O)c2ccccn2)n1`, the inhibition was -4.67% (inactive).
Same read-out and setting: the value for `Cc1ccc(NC(=O)c2ccc(S(=O)(=O)Nc3c(C)n(C)n(-c4ccccc4)c3=O)cc2)nc1` was -5.09% (inactive).
In the case of `O=C(CSc1nnc(-c2ccco2)c(-c2ccco2)n1)c1ccccc1`, the inhibition was 29.5% (inactive).
Still for that read-out and setting: then `Cc1ccc(NC(=O)CSc2nnc(-c3ccco3)c(-c3ccco3)n2)cc1`, with 14.3% (inactive); and `CSc1nnc(-c2ccccc2)c(-c2ccccc2)n1`, with -5.41% (inactive).
For `Cc1cccc(NC(=O)CSc2nnc(-c3ccco3)c(-c3ccco3)n2)c1`, the inhibition is 25.8% (inactive).
`Cc1cccc(NC(=O)CSc2nnc(-c3ccco3)o2)c1C`: the inhibition is 3.22% (inactive).
Still for that read-out and setting: the value for `Cc1ccccc1NC(=O)CSc1n[nH]c(-c2ccco2)n1` was 0.76% (inactive); that for `COc1cccc(NC(=O)c2ccc3c(O)c(S(=O)(=O)c4ccccc4)c(=O)[nH]c3c2)c1` was 4.09% (inactive).
On to `CCCCn1c(N)c(N(CC(C)C)C(=O)CC2CCCCC2)c(=O)[nH]c1=O`, for which the inhibition was -11.5% (inactive).
Still for that read-out and setting: then `C[C@@H]1CC2[C@@H]3CC[C@H]4CC(=O)CC[C@]4(C)C3=CC[C@]2(C)[C@@]1(O)C(=O)CO` (stereo not given in full), with -1.96% (inactive); and `CC1=C(C(=O)Nc2cccc(C(=O)NC(C)c3ccccc3)c2)SCCO1` (stereo not given), with -4.13% (inactive).
